According to ChEMBL document CHEMBL1157539, “Thousands of chemical starting points for antimalarial lead identification” (Nature, 2010):

Assays:
Format in all cases: functional
Plasmodium falciparum [1] = assay: GSK_TCMDC: Inhibition of Plasmodium falciparum 3D7 in whole red blood cells, using parasite LDH activity as an index of growth. Test compounds present at 2uM
Plasmodium falciparum [2] = assay: GSK_TCMDC: Inhibition of Plasmodium falciparum Dd2 in whole red blood cells, using parasite LDH activity as an index of growth. Test compounds present at 2uM
HepG2 = assay: GSK_TCMDC: Percent inhibition of human HepG2 cell line. Test compounds present at 10uM.

Compound: O=C(/C=C/c1c(Cl)cccc1Cl)NC1CCC(CN2CCC(c3c[nH]c4ccncc34)CC2)CC1 (stereo not given)
- Inhibition (Plasmodium falciparum [1]): 99%
- Inhibition (Plasmodium falciparum [2]): 100%
- Inhibition (HepG2): 78%

Compound: Cc1cc(=NN=Cc2ccc(Cl)cc2)c2cc(F)ccc2[nH]1
- Inhibition (Plasmodium falciparum [1]): 100%
- Inhibition (Plasmodium falciparum [2]): 98%
- Inhibition (HepG2): 6%

Compound: CN1CCN(c2ccc(-c3cccc(NC(=O)c4cccc([N+](=O)[O-])c4)c3)nn2)CC1
- Inhibition (Plasmodium falciparum [1]): 99%
- Inhibition (Plasmodium falciparum [2]): 35%
- Inhibition (HepG2): 21%

Compound: O=C(NCCc1ccccc1)N(Cc1ccccc1-c1ccc(CNC2CCCC2)cc1)C1CCN(Cc2ccccc2)CC1.O=C(O)C(F)(F)F
- Inhibition (Plasmodium falciparum [1]): 96%
- Inhibition (Plasmodium falciparum [2]): 95%
- Inhibition (HepG2): 96%

Compound: CN1CCN(CCCN(Cc2csc(-c3ccc(CNCc4ccccc4)cc3)n2)S(=O)(=O)c2cccc3cccnc23)CC1.O=C(O)C(F)(F)F
- Inhibition (Plasmodium falciparum [1]): 89%
- Inhibition (Plasmodium falciparum [2]): 32%
- Inhibition (HepG2): 5%

Compound: Cc1cccc2nc(-c3ccc(-c4ccc(CN5CCC(C(N)=O)CC5)cc4)cc3)[nH]c12.O=C(O)C(F)(F)F
- Inhibition (Plasmodium falciparum [1]): 91%
- Inhibition (Plasmodium falciparum [2]): 32%
- Inhibition (HepG2): 8%

Compound: Cn1nc(-c2ccc(NC(=O)Nc3cc(C(F)(F)F)ccc3F)cc2)c2cnc(NCCc3c[nH]cn3)nc21.O=C(O)C(F)(F)F
- Inhibition (Plasmodium falciparum [1]): 99%
- Inhibition (Plasmodium falciparum [2]): 56%
- Inhibition (HepG2): 15%

Compound: O=C(NC1CCCCCC1)C1CCCN(C(=O)c2ccc(O)c(-c3ccc(Cl)c(Cl)c3)c2)C1 (stereo not given)
- Inhibition (Plasmodium falciparum [1]): 98%
- Inhibition (Plasmodium falciparum [2]): 21%
- Inhibition (HepG2): 5%

Compound: CC(C)CCN1CCC(Oc2ccc(NC(=O)c3cccs3)cc2Cl)C1.O=C(O)C(F)(F)F (stereo not given)
- Inhibition (Plasmodium falciparum [1]): 94%
- Inhibition (Plasmodium falciparum [2]): 93%
- Inhibition (HepG2): 17%

Compound: Cc1[nH]c(C)c(-c2ccc(-c3ccccc3Cl)nc2)c(=O)c1Br
- Inhibition (Plasmodium falciparum [1]): 97%
- Inhibition (Plasmodium falciparum [2]): 96%
- Inhibition (HepG2): 0%
